From publication PMC7862700, “An all-to-all approach to the identification of sequence-specific readers for epigenetic DNA modifications on cytosine”

Legend:
Test in all cases: DAPPL (digital affinity profiling via proximity ligation, sequencing); 10 mM Tris-HCl pH 7.5, 50 mM NaCl, 1 mM DTT, 4% glycerol, room temperature, 30 min; GST-TFs on glutathione beads, 16-mer random dsDNA library, 0.1% formaldehyde crosslink after washing; high values mean tight binding
Settings in all cases: protein: recombinant; tags: N-terminal GST; dsDNA, one strand shown
FLI1 = molecular target: T1, FLI1 (Homo sapiens, UniProt Q01543 1-452)
T1 sequence: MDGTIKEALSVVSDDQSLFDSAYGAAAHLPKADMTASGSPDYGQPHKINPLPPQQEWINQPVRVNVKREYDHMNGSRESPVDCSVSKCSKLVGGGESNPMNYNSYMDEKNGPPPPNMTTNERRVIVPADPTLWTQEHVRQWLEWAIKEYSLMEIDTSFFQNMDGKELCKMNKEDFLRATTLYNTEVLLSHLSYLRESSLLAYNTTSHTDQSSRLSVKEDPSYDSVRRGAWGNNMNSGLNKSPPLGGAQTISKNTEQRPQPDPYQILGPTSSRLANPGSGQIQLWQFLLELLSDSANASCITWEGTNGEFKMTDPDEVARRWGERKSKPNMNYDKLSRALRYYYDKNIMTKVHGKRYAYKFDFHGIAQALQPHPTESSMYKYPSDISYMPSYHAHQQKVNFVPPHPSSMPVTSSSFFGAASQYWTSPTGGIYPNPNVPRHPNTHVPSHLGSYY
Summary of the method: (§1)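 Human transcription factors fused to GST were expressed in yeast, captured on glutathione beads, given DNA barcodes and pooled with a GST-only negative control. Pools were incubated with 200 nmole of a 16-mer random double-stranded DNA library in Tris/NaCl/DTT/glycerol buffer at room temperature for 30 min. They were then washed, crosslinked with 0.1% formaldehyde, proximity-ligated (BsaI/T4 ligase, 1 h, 37 °C), PCR-amplified and sequenced on an Illumina NextSeq500. Binding signal is each 6-mer's read frequency for a factor divided by its frequency for the GST control.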

ELK1 = molecular target: T2, ELK1 (Homo sapiens, UniProt P19419 1-428)
T2 sequence: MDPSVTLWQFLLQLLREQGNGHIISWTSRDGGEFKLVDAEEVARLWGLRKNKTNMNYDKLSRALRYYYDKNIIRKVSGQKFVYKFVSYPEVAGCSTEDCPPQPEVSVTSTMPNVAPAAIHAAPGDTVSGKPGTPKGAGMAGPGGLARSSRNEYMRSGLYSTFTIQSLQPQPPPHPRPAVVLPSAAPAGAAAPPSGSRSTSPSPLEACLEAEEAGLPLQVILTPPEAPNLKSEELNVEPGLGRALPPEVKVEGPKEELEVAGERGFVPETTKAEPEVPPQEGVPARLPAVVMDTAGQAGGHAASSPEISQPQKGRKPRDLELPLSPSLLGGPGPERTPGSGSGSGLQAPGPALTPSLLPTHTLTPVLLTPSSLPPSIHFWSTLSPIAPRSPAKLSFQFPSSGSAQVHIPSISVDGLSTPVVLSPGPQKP
Summary of the method: as §1

GABPA = molecular target: T3, GABPA (Homo sapiens, UniProt Q06546 1-454)
T3 sequence: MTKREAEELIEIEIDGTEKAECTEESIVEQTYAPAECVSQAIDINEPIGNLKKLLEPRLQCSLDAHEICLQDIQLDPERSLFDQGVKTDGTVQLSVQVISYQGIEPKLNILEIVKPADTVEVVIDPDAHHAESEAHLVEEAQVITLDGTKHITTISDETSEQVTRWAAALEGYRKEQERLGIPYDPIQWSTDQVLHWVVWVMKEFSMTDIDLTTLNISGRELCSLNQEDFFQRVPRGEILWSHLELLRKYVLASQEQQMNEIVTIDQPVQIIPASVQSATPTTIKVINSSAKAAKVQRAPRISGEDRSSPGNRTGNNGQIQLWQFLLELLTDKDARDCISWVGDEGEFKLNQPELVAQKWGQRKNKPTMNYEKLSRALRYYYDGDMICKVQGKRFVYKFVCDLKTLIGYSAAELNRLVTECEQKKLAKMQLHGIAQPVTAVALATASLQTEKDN
Summary of the method: as §1

ERG = molecular target: T4, ERG (Homo sapiens, UniProt P11308 1-479)
T4 sequence: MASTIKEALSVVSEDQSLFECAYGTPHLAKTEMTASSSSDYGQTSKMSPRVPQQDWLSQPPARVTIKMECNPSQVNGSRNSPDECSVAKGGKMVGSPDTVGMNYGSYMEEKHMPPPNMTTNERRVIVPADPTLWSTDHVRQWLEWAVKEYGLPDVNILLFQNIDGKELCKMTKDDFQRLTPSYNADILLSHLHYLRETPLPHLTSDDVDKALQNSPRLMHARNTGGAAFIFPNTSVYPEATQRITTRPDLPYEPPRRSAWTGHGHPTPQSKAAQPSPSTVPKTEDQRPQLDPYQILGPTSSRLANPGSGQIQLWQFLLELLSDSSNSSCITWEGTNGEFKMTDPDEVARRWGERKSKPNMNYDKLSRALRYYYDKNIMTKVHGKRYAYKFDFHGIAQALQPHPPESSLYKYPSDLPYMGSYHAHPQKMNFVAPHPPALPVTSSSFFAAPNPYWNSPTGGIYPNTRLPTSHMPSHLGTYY
Summary of the method: as §1

ELF1 = ELF1 (Homo sapiens, UniProt P32519 1-619)
Summary of the method: as §1

EHF = molecular target: T5, EHF (Homo sapiens, UniProt Q9NZC4 1-300)
T5 sequence: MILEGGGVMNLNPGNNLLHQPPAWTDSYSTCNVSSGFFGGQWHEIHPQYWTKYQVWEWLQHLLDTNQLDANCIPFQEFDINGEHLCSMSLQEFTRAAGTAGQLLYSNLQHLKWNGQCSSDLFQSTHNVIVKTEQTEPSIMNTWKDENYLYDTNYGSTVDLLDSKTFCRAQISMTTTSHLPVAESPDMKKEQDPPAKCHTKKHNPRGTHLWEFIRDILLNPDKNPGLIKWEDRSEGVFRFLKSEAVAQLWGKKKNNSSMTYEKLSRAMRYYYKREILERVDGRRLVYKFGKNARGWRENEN
Summary of the method: as §1

SPI1 = SPI1 (Homo sapiens, UniProt P17947 1-270)
Summary of the method: as §1

SPIB = SPIB (Homo sapiens, UniProt Q01892 1-262)
Summary of the method: as §1

ELK3 = molecular target: T6, ELK3 (Homo sapiens, UniProt P41970 1-407)
T6 sequence: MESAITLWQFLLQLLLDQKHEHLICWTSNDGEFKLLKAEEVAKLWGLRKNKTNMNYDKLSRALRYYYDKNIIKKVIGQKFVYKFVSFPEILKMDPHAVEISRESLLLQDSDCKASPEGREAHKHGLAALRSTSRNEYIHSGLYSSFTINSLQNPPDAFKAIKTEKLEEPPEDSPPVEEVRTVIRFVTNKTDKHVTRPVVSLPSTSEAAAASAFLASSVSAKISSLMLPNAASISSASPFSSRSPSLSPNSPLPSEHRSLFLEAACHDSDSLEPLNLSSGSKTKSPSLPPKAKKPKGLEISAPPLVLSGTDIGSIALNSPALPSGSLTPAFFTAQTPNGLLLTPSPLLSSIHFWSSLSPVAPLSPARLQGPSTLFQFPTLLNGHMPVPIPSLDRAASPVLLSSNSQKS
Summary of the method: as §1

Chain of SPIB (Q01892 whole entry): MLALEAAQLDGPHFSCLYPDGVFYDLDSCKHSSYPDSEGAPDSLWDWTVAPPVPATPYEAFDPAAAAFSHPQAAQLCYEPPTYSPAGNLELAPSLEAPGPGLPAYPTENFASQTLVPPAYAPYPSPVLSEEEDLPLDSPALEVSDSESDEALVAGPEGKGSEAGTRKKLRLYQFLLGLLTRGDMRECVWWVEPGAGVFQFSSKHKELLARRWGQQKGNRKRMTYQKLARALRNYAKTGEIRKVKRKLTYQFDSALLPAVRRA
Chain of ELF1 (P32519 whole entry): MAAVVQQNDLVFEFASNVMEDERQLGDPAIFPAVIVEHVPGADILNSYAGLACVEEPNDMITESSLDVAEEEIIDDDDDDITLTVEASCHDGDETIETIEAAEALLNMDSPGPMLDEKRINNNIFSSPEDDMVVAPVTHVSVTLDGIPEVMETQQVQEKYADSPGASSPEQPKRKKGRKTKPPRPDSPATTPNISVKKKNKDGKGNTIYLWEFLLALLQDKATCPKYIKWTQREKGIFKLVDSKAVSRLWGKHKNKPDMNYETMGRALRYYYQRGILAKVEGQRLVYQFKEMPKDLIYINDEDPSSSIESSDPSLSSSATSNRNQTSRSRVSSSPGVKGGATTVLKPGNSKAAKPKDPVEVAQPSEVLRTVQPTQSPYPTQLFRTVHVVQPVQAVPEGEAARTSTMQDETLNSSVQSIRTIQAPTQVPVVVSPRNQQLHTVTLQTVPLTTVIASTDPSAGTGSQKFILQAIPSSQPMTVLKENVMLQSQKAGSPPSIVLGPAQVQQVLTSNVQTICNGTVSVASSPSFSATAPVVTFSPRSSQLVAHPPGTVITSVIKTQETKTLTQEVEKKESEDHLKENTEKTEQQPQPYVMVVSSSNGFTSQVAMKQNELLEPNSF

For TTCTGT, the binding signal (FLI1) was 1.26 fold enrichment (6-mer frequency, TF over GST control), the binding signal (ELK1) was 1.3 fold enrichment (6-mer frequency, TF over GST control) and the binding signal (GABPA) was 1.3 fold enrichment (6-mer frequency, TF over GST control). The binding signal (ERG) was 1.27 fold enrichment (6-mer frequency, TF over GST control), the binding signal (ELF1) was 1.27 fold enrichment (6-mer frequency, TF over GST control) and the binding signal (EHF) was 1.25 fold enrichment (6-mer frequency, TF over GST control). The binding signal (SPI1) was 1.37 fold enrichment (6-mer frequency, TF over GST control), the binding signal (SPIB) was 1.22 fold enrichment (6-mer frequency, TF over GST control) and the binding signal (ELK3) was 1.33 fold enrichment (6-mer frequency, TF over GST control).
With ATATTT the binding signal (FLI1) was 1.6 fold enrichment (6-mer frequency, TF over GST control), the binding signal (ELK1) was 1.54 fold enrichment (6-mer frequency, TF over GST control) and the binding signal (GABPA) was 1.55 fold enrichment (6-mer frequency, TF over GST control). The binding signal (ERG) was 1.53 fold enrichment (6-mer frequency, TF over GST control), the binding signal (ELF1) was 1.55 fold enrichment (6-mer frequency, TF over GST control) and the binding signal (EHF) was 1.56 fold enrichment (6-mer frequency, TF over GST control). The binding signal (SPI1) was 1.43 fold enrichment (6-mer frequency, TF over GST control), the binding signal (SPIB) was 1.51 fold enrichment (6-mer frequency, TF over GST control) and the binding signal (ELK3) was 1.47 fold enrichment (6-mer frequency, TF over GST control).
AAGCGG was tested, and the binding signal (FLI1) was 1.13 fold enrichment (6-mer frequency, TF over GST control), the binding signal (ELK1) was 1.05 fold enrichment (6-mer frequency, TF over GST control) and the binding signal (GABPA) was 1.11 fold enrichment (6-mer frequency, TF over GST control). The binding signal (ERG) was 1.1 fold enrichment (6-mer frequency, TF over GST control), the binding signal (ELF1) was 1.11 fold enrichment (6-mer frequency, TF over GST control) and the binding signal (EHF) was 1.15 fold enrichment (6-mer frequency, TF over GST control). For the same sequence, the binding signal (SPI1) was 1.81 fold enrichment (6-mer frequency, TF over GST control), the binding signal (SPIB) was 1.03 fold enrichment (6-mer frequency, TF over GST control) and the binding signal (ELK3) was 1.11 fold enrichment (6-mer frequency, TF over GST control).
In the case of ACACCT, the binding signal (FLI1) is reported as 1.1 fold enrichment (6-mer frequency, TF over GST control), the binding signal (ELK1) is reported as 1.09 fold enrichment (6-mer frequency, TF over GST control) and the binding signal (GABPA) is reported as 1.04 fold enrichment (6-mer frequency, TF over GST control). The binding signal (ERG) was 1.12 fold enrichment (6-mer frequency, TF over GST control), the binding signal (ELF1) was 1.07 fold enrichment (6-mer frequency, TF over GST control) and the binding signal (EHF) was 1.13 fold enrichment (6-mer frequency, TF over GST control). The binding signal (SPI1) was 1.09 fold enrichment (6-mer frequency, TF over GST control), the binding signal (SPIB) was 1.03 fold enrichment (6-mer frequency, TF over GST control) and the binding signal (ELK3) was 1.06 fold enrichment (6-mer frequency, TF over GST control).
With AAACTG the binding signal (FLI1) was 1.09 fold enrichment (6-mer frequency, TF over GST control), the binding signal (ELK1) was 1.11 fold enrichment (6-mer frequency, TF over GST control) and the binding signal (GABPA) was 1.17 fold enrichment (6-mer frequency, TF over GST control). For the same sequence, the binding signal (ERG) was 1.01 fold enrichment (6-mer frequency, TF over GST control), the binding signal (ELF1) was 1.09 fold enrichment (6-mer frequency, TF over GST control) and the binding signal (EHF) was 1.06 fold enrichment (6-mer frequency, TF over GST control). The binding signal (SPI1) was 1.12 fold enrichment (6-mer frequency, TF over GST control), the binding signal (SPIB) was 1.1 fold enrichment (6-mer frequency, TF over GST control) and the binding signal (ELK3) was 1.32 fold enrichment (6-mer frequency, TF over GST control).
For GAAATT, the binding signal (FLI1) was 1.23 fold enrichment (6-mer frequency, TF over GST control), the binding signal (ELK1) was 1.15 fold enrichment (6-mer frequency, TF over GST control) and the binding signal (GABPA) was 1.29 fold enrichment (6-mer frequency, TF over GST control). The binding signal (ERG) was 1.32 fold enrichment (6-mer frequency, TF over GST control), the binding signal (ELF1) was 1.23 fold enrichment (6-mer frequency, TF over GST control) and the binding signal (EHF) was 1.36 fold enrichment (6-mer frequency, TF over GST control). For the same sequence, the binding signal (SPI1) was 1.23 fold enrichment (6-mer frequency, TF over GST control), the binding signal (SPIB) was 1.3 fold enrichment (6-mer frequency, TF over GST control) and the binding signal (ELK3) was 1.28 fold enrichment (6-mer frequency, TF over GST control).
In the case of GAATTG, the binding signal (FLI1) is reported as 1.15 fold enrichment (6-mer frequency, TF over GST control), the binding signal (ELK1) is reported as 1.12 fold enrichment (6-mer frequency, TF over GST control) and the binding signal (GABPA) is reported as 1.09 fold enrichment (6-mer frequency, TF over GST control). The binding signal (ERG) was 1.1 fold enrichment (6-mer frequency, TF over GST control), the binding signal (ELF1) was 1.11 fold enrichment (6-mer frequency, TF over GST control) and the binding signal (EHF) was 1.12 fold enrichment (6-mer frequency, TF over GST control). The binding signal (SPI1) was 1.17 fold enrichment (6-mer frequency, TF over GST control), the binding signal (SPIB) was 1.21 fold enrichment (6-mer frequency, TF over GST control) and the binding signal (ELK3) was 1.21 fold enrichment (6-mer frequency, TF over GST control).
For CCCATG, the binding signal (FLI1) was 1.06 fold enrichment (6-mer frequency, TF over GST control), the binding signal (ELK1) was 1 fold enrichment (6-mer frequency, TF over GST control) and the binding signal (GABPA) was 1.22 fold enrichment (6-mer frequency, TF over GST control). The binding signal (ERG) was 1.19 fold enrichment (6-mer frequency, TF over GST control), the binding signal (ELF1) was 1.15 fold enrichment (6-mer frequency, TF over GST control) and the binding signal (EHF) was 1.11 fold enrichment (6-mer frequency, TF over GST control). For the same sequence, the binding signal (SPI1) was 1.14 fold enrichment (6-mer frequency, TF over GST control), the binding signal (SPIB) was 1.15 fold enrichment (6-mer frequency, TF over GST control) and the binding signal (ELK3) was 1.13 fold enrichment (6-mer frequency, TF over GST control).
